Test results reported in article PMC12440807.

Biological target: Transcription elongation factor SPT6 (UniProt Q7KZ85)
Experiment: cross-link between two proteins; cross-linking mass spectrometry

Listed as a hit, yes:
DNA-directed RNA polymerase II subunit RPB7, P62487
Transcription elongation factor SPT5, O00267
Transcription elongation factor SPT4, P63272
